A short description of assay [1]: antimalarial activity against Dd2 strain (AID 2302;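 active means growth inhibition above 50% at the single 2 µM test dose, taken to imply half-maximal potency below 2 µM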;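 further: 0% = DMSO untreated growth and 100% = chloroquine plus artemisinin killed control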). To be noted: P. falciparum Dd2 in RBCs, LDH growth readout, 72 h; at 2 µM; hits give high values.
The nature of assay [2]: human hepatoma cell viability loss – ATP luminescence, cytotoxicity control for P. falciparum antimalarial project, primary screen (AID 2303;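 active means inhibition above 50%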;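 further: 0% = DMSO wells and 100% = digitonin-killed cells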). To be noted: HepG2 viability, 24-48 h, at 10 µM, hits give high values.
The target in assay [3] is L-lactate dehydrogenase (Plasmodium falciparum (isolate CDC / Honduras)) (UniProt Q27743). Nature of the assay: PfLDH activity inhibition – cell lysate, 3D7 strain, counter-screen for P. falciparum growth inhibition project (AID 2304).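 Further: 0% = vehicle and 100% = reference inhibitor.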 Particulars: P. falciparum 3D7 crude extract, LDH APAD/NBT absorbance; at 2 µM; hits give high values. Background: A counterscreen serves to expose hits that act by an unwanted route or on another target.

Assay [4] in a line: inhibition of 3D7 malaria parasite growth – strain 3D7 (AID 2306).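 Further: 0% = DMSO wells and 100% = chloroquine plus artemisinin control wells.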 To be noted: P. falciparum 3D7 erythrocytic growth, LDH absorbance, 72 h; at 2 µM; hits give high values.
The target in assay [5] is Calcium-dependent protein kinase 1 (Plasmodium falciparum (isolate 3D7)) (UniProt P62344). Nature of the assay: PfCDPK1 kinase inhibitors, biochemical, TCAMS library (AID 1159585; cut-off not given, nearly all actives have IC50 up to about 0.98 µM;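 further: inhibitors leave more ATP so luminescence rises with inhibition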). Particulars: recombinant PfCDPK1, Kinase-Glo ATP depletion luminescence. (In general: In Kinase-Glo more light means more ATP remaining.)
Assay [6] has as its target Plasmodium falciparum protein kinase 6 (PK6, PF3D7_1337100) (UniProt Q8IDW1). Kind of assay: PfPK6 kinase inhibitors, biochemical, TCAMS library (AID 1159586). Particulars: recombinant PfPK6, Kinase-Glo ATP depletion luminescence.
Assay [7] deals with Protein kinase 7 (PK7), Plasmodium falciparum 3D7 (PF3D7_0213400) (UniProt Q7YTF7). Nature of the assay: inhibition of Plasmodium PK7 catalytic activity – biochemical, TCAMS antimalarial set, Kinase-Glo luminescence (AID 1159587). Particulars: recombinant PfPK7, Kinase-Glo ATP depletion luminescence.
Assay [8] addresses Calcium-dependent protein kinase 4 (Plasmodium falciparum (isolate 3D7)) (UniProt Q8IBS5). Kind of assay: PfCDPK4 kinase inhibitors, biochemical, TCAMS library (AID 1159588; cut-off not given, nearly all actives have IC50 up to about 0.91 µM). Particulars: recombinant PfCDPK4, Kinase-Glo ATP depletion luminescence.

Unmarked numbers belong to inactive results. For some of these results: Potency and affinity values are given separately. Calls of active or inactive are those of the source. Unless noted, how the calls were made is not given here.

The inhibition is the relative decrease from the control value, in per cent.

Calcium-dependent protein kinase 4 (Plasmodium falciparum (isolate 3D7)), sequence (Q8IBS5 whole entry, looked up): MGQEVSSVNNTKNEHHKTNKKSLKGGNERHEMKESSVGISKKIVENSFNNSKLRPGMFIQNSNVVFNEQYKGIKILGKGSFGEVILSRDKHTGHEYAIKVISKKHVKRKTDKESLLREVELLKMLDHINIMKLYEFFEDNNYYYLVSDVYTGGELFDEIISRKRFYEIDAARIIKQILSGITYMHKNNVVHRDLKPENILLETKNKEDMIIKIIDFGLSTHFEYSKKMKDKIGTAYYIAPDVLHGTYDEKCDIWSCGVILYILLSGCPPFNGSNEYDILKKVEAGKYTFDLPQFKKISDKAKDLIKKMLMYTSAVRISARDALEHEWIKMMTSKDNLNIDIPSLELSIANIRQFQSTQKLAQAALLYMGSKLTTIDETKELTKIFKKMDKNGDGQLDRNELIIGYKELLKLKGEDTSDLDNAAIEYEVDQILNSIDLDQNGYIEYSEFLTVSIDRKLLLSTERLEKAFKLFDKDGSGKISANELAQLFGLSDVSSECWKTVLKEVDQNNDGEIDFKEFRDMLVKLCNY
Protein kinase 7 (PK7), Plasmodium falciparum 3D7 (PF3D7_0213400), sequence (Q7YTF7 1-343): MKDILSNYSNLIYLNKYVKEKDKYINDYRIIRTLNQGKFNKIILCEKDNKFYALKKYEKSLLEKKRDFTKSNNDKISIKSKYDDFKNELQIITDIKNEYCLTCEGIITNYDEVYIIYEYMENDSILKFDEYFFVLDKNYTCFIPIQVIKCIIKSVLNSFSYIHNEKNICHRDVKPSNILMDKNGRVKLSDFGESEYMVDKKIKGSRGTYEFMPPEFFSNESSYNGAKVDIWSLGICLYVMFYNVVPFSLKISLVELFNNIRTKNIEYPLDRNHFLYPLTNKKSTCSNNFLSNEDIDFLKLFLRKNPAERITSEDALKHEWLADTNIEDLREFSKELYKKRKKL
L-lactate dehydrogenase (Plasmodium falciparum (isolate CDC / Honduras)), sequence (Q27743 whole entry, looked up): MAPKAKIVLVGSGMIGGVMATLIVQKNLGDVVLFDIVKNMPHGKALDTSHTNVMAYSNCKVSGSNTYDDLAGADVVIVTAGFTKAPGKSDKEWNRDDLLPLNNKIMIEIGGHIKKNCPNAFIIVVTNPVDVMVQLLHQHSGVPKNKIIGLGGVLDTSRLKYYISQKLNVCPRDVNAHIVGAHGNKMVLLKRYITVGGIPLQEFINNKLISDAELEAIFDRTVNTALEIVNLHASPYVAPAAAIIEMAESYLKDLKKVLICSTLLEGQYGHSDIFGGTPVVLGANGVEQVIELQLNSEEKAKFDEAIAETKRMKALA
Plasmodium falciparum protein kinase 6 (PK6, PF3D7_1337100), sequence (Q8IDW1 1-305): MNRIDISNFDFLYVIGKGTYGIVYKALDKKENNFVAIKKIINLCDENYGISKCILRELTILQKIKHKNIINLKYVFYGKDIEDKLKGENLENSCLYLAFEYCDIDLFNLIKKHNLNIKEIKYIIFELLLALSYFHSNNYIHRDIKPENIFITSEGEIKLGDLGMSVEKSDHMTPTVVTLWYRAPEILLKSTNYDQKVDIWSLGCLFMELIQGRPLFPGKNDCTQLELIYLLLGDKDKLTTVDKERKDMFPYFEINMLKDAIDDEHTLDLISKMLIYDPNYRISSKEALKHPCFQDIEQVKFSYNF
Calcium-dependent protein kinase 1 (Plasmodium falciparum (isolate 3D7)), sequence (P62344 whole entry, looked up): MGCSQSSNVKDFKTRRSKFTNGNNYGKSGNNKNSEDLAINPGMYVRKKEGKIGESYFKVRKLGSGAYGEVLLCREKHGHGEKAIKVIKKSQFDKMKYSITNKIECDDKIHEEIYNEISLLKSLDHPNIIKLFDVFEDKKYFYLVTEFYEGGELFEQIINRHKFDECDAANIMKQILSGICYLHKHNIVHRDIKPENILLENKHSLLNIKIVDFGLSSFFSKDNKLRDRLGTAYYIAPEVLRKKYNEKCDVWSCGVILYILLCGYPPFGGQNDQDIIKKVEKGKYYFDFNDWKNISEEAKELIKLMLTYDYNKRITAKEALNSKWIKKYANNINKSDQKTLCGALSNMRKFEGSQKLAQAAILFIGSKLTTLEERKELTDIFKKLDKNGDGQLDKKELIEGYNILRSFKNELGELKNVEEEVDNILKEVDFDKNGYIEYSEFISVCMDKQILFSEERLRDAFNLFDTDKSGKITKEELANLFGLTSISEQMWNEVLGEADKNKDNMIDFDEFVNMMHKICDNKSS

Turning to `Cc1ccc(C)c(S(=O)(=O)NCC2CCN(Cc3ccc(O)cc3)CC2)c1`, the growth inhibition in assay [1] is 57% (active); in assay [4], 87% (active). Besides, the inhibition in assay [2] was 16%; in assay [3] it was -6%. The outcome in assay [5], in assay [6], in assay [7] and in assay [8] was inactive.

Turning to `CCN(CC)CCCC(C)Nc1cc(C)nc2cc(Cl)ccc12` (stereo not given), the growth inhibition was 7% in assay [1] and 100% (active) in assay [4]. In addition, the inhibition in assay [2] is 9%; in assay [3], 5%. In addition, the result in assay [5], in assay [6], in assay [7] and in assay [8] was inactive.

`CCCNC(=O)c1ccnc(-c2ccc(CNC3Cc4ccccc4C3)cc2)c1`: the growth inhibition in assay [1] was 21%; in assay [4], 92% (active). Besides, the values for the inhibition in assay [2] and in assay [3] were 24% and -3%, respectively. Besides, the result in assay [5], in assay [6], in assay [7] and in assay [8] was inactive.

In the case of `O=C(Nc1ccc(C(=O)Oc2ccc3ccccc3c2)cc1)N[C@@H](Cc1ccc(O)cc1)C(=O)NC1CCN(Cc2ccc(O)cc2)C1` (stereo not given in full), the figures for the growth inhibition in assay [1] and in assay [4] were 1% and 86% (active), respectively. The inhibition was 1% in assay [2] and -2% in assay [3]. Further, the result in assay [5], in assay [6], in assay [7] and in assay [8] was inactive.

With `Cc1cc(C(=O)OCC(N)=O)c(C)n1-c1ccc(F)cc1`, the figures for the growth inhibition in assay [1] and in assay [4] were 96% (active) and 97% (active), respectively. Moreover, the values for the inhibition in assay [2] and in assay [3] were -12% and 1%, respectively. For the same molecule, the outcome in assay [5], in assay [6], in assay [7] and in assay [8] was inactive.

Regarding `S=C(NCCc1ccccc1)Nc1ccc2ncsc2c1`, the results for the growth inhibition in assay [1] and in assay [4] were 3% and 96% (active), respectively. Also, the values for the inhibition in assay [2] and in assay [3] were -20% and -3%, respectively. Besides, the result in assay [5], in assay [6], in assay [7] and in assay [8] was inactive.

Regarding `O=S(=O)(NCCN1CCCC1)c1ccc(-c2cccc(CNCc3ccc(F)cc3)c2)cc1F`, the results for the growth inhibition in assay [1] and in assay [4] were 36% and 97% (active), respectively. The inhibition in assay [2] was 43%; in assay [3] it was -1%. The result in assay [5], in assay [6], in assay [7] and in assay [8] was inactive.

Turning to `CCc1cn2c3c(cc(C(=O)N[C@@H](Cc4ccccc4)[C@H](O)CNC(C)C)cc13)N(C)S(=O)(=O)C2`, the growth inhibition in assay [1] and in assay [4] was 98% (active) in each case. Also, the inhibition in assay [2] is 16%; in assay [3], 8%. For the same molecule, the result in assay [5], in assay [6], in assay [7] and in assay [8] was inactive.

In the case of `CC(C)NCc1ccc(-c2ccc(NS(=O)(=O)c3cccc4cccnc34)cc2)cc1`, the growth inhibition in assay [1] is 45%; in assay [4], 90% (active). The inhibition in assay [2] was 27%; in assay [3] it was -4%. Also, the result in assay [5], in assay [6], in assay [7] and in assay [8] was inactive.

For `CCCCCCCNC(=O)NCC1CCCN(CCCCCNC(=O)/C=C/c2ccc(Cl)c(Cl)c2)C1` (stereo not given), the growth inhibition in assay [1] was 7%; in assay [4], 86% (active). The inhibition was 98% (active) in assay [2] and -1% in assay [3]. Also, the result in assay [5], in assay [6], in assay [7] and in assay [8] was inactive.

With `CC(C)CCNC(=O)C1Cc2c([nH]c3cc(Br)ccc23)C2(CCN(Cc3ccccc3)CC2)N1` (stereo not given), the growth inhibition was 45% in assay [1] and 96% (active) in assay [4]. The inhibition was 10% in assay [2] and -5% in assay [3]. Further, the result in assay [5], in assay [6], in assay [7] and in assay [8] was inactive.

Take `CC(Nc1cc(-c2ccccn2)nc(-c2ccccn2)n1)c1ccccc1` (stereo not given): the growth inhibition in assay [1] is 98% (active); in assay [4], 85% (active). The inhibition in assay [2] is 61% (active); in assay [3] it was -3%. The result in assay [5], in assay [6], in assay [7] and in assay [8] was inactive.

With `Cc1cc(NN=Cc2cccc(Cl)c2)c2ccc(F)cc2n1`, the growth inhibition in assay [1] is 98% (active); in assay [4] it was 101% (active). Also, the inhibition was -2% in assay [2] and -4% in assay [3]. Besides, the outcome in assay [5], in assay [6], in assay [7] and in assay [8] was inactive.

For the molecule `CCOc1cc(C(=O)NC2CC(C)(C)N(C)C(C)(C)C2)ccc1-c1nc2cc(Cl)c(Cl)cc2[nH]1`, the growth inhibition was 49% in assay [1] and 101% (active) in assay [4]. Besides, the inhibition is 64% (active) in assay [2] and 4% in assay [3]. For the same molecule, the outcome in assay [5], in assay [6], in assay [7] and in assay [8] was inactive.

As to `Cc1cc(OCC2CCN(c3ccc(C(=O)NC4CC4)cn3)CC2)ccc1F`, the growth inhibition in assay [1] was 95% (active); in assay [4], 94% (active). Besides, the inhibition in assay [2] is 6%; in assay [3], 3%. Also, the outcome in assay [5], in assay [6], in assay [7] and in assay [8] was inactive.

As to `CC(C)CCN1CCCN(Cc2cccc(NC(=O)c3ccc(-c4ccccc4)cc3)c2)CC1`, the results for the growth inhibition in assay [1] and in assay [4] were 21% and 92% (active), respectively. The inhibition in assay [2] is 27%; in assay [3], 7%. Besides, the outcome in assay [5], in assay [6], in assay [7] and in assay [8] was inactive.

Turning to `COc1cccc(NC(=O)Nc2cc(C)nc3ccccc23)c1`, the growth inhibition in assay [1] is 48%; in assay [4], 100% (active). In addition, the inhibition in assay [2] was 2%; in assay [3], -1%. Moreover, the result in assay [5], in assay [6], in assay [7] and in assay [8] was inactive.

On to `CCc1c(C)nc(-n2nc(C)cc2NC(=O)C(CC)c2ccccc2)[nH]c1=O` (stereo not given), for which the values for the growth inhibition in assay [1] and in assay [4] were 93% (active) and 97% (active), respectively. Also, the inhibition in assay [2] is 41%; in assay [3], -1%. In addition, the result in assay [5], in assay [6], in assay [7] and in assay [8] was inactive.

As to `N#Cc1ccc(N2CCN(C(=O)c3cccc(-c4noc(C(F)(F)F)n4)c3)CC2)nc1`, the growth inhibition in assay [1] is 58% (active); in assay [4], 84% (active). The inhibition was 18% in assay [2] and 3% in assay [3]. Also, the result in assay [5], in assay [6], in assay [7] and in assay [8] was inactive.

For the molecule `Cc1cccc2[nH]c(-c3cccc(-c4ccc(NC(=O)Cc5ccon5)cc4)c3)nc12`, the growth inhibition in assay [1] is 38%; in assay [4], 87% (active). Also, the figures for the inhibition in assay [2] and in assay [3] were 34% and 2%, respectively. The outcome in assay [5], in assay [6], in assay [7] and in assay [8] was inactive.

Values taken from PubChem BioAssay.
